Experimental findings from PubChem BioAssay (NCI) are described below.

Test systems include NCI-H23 lung; NCI-H226 lung; NCI-H322M lung; HOP-62 NSCLC; NCI-H460 lung; HOP-92 NSCLC; NCI-H522 lung; A549/ATCC NSCLC; 786-0 renal; COLO 205 colon.
What all share (assay): NCI-60 one-dose screen, 48 h (100 = growth as untreated, 0 = no growth, -100 = all killed)
Holding throughout (conditions): 10 µM unless noted

Where “and” joins values, the source holds several entries; their conditions need not be identical. Identical values can stand only once. This is part of a sample that, as a whole, favours compounds with a hit. Of some 83,000 tested, about 20% had one in any assay.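 A percent growth of 40 corresponds to 60% growth inhibition; 0 means no net growth; -100 means all cells died. Active threshold: below 10.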 A number with no mark means an inactive call. Calls of active or inactive are those of the source.

In the case of `Cc1ccc(C(=O)Nc2nc3c(s2)CN(Cc2ccccc2)CC3)cn1`, the growth in the test on NCI-H23 lung is 80.5%; with NCI-H226 lung, 88.8%; with NCI-H322M lung, 92.9%; in the test with HOP-62 NSCLC, 88.5%; with NCI-H460 lung it was 101%; in the test with HOP-92 NSCLC it was 97.5%. Also, the growth in the test on NCI-H522 lung is 65.9%; in the test with A549/ATCC NSCLC, 75.4%; in the test on 786-0 renal, 85.1%; in the test on COLO 205 colon it was 87.4%.
Take `CCc1c2c(nc3ccc(OCc4ccc(B5OC(C)(C)C(C)(C)O5)cc4)cc13)-c1cc3c(c(=O)n1C2)COC(=O)[C@]3(O)CC`: the growth is -23.1% (active) in the test on NCI-H23 lung; -44% (active) in the test on NCI-H226 lung; 6.44% (active) with NCI-H322M lung; -4.19% (active) in the test on HOP-62 NSCLC; 1.68% (active) in the test with NCI-H460 lung; -9.71% (active) in the test with HOP-92 NSCLC. Besides, the growth is 3.47% (active) in the test on NCI-H522 lung, 10.8% with A549/ATCC NSCLC, 10.6% with 786-0 renal and 18.8% in the test with COLO 205 colon.
Regarding `Nc1nc(N)c2c(n1)NC(c1ccc(Cl)cc1)CC(c1cccc(Nc3ccncc3)c1)=N2` (stereo not given), the growth in the test on NCI-H23 lung is 54.7%; with NCI-H226 lung, 95.3%; in the test on NCI-H322M lung, 63.9%; with HOP-62 NSCLC, 75.5%; in the test with NCI-H460 lung, 23.2%; in the test with HOP-92 NSCLC, 48.5%. The growth was 88.6% with NCI-H522 lung, 30.6% in the test on A549/ATCC NSCLC, 41.9% in the test with 786-0 renal and 50.5% in the test with COLO 205 colon.
For the compound `Cn1ccnc1CN1CCSC(C(=O)Nc2ccccc2)C1` (stereo not given), the growth with NCI-H23 lung is 101%; in the test with NCI-H226 lung, 87.1%; in the test on NCI-H322M lung, 88.7%; in the test on HOP-62 NSCLC, 81.5%; in the test with NCI-H460 lung it was 94.8%; in the test on HOP-92 NSCLC, 88.7%. In addition, the growth in the test on NCI-H522 lung was 85.6%; with A549/ATCC NSCLC it was 83.8%; in the test on 786-0 renal, 98%; with COLO 205 colon it was 112%.
`CC[C@]1(O)CC2CN(CCc3c([nH]c4ccccc34)C(C(=O)OC)(c3cc4c(cc3OC)N(C=O)[C@H]3[C@@](O)(C(=O)OC)[C@H](OC(C)=O)[C@]5(CC)[C@@H]6C[C@@H]6CN6CC[C@]43[C@@H]65)C2)C1` (stereo not given in full): the growth is 6.32% (active) in the test on NCI-H23 lung; 19.3% in the test on NCI-H226 lung; 73.9% in the test on NCI-H322M lung; 22.5% with HOP-62 NSCLC; 3.37% (active) in the test on NCI-H460 lung; -0.4% (active) in the test on HOP-92 NSCLC. Also, the growth is -21.4% (active) in the test with NCI-H522 lung, 17.9% in the test with A549/ATCC NSCLC, 5.62% (active) in the test with 786-0 renal and -87.9% (active) with COLO 205 colon.
`Cc1ccccc1SSc1ccccc1C`: the growth in the test on NCI-H23 lung was 83.4%; in the test with NCI-H226 lung, 95.6%; in the test with NCI-H322M lung, 98.2%; in the test with HOP-62 NSCLC, 96%; in the test with NCI-H460 lung, 37.4%; in the test on HOP-92 NSCLC it was 81.2%. Further, the growth was 60.8% in the test with NCI-H522 lung, 98.8% with A549/ATCC NSCLC, 105% in the test with 786-0 renal and 91.4% in the test with COLO 205 colon.
In the case of `CN1CCN(C(=O)OCc2nc3c(N4CCOCC4)nc(Cl)nc3n2C)CC1`, the growth is -1.07% (active) in the test on NCI-H23 lung; -60.8% (active) in the test with NCI-H226 lung; 53.7% with NCI-H322M lung; 47.3% in the test on HOP-62 NSCLC; 6.7% (active) with NCI-H460 lung; -32% (active) in the test on HOP-92 NSCLC. Besides, the growth is -38.8% (active) in the test with NCI-H522 lung, 25.1% in the test on A549/ATCC NSCLC, -95.5% (active) in the test with 786-0 renal and -30.8% (active) in the test on COLO 205 colon.
In the case of `C[N+]1=C(/C=C\C=C\c2ccccc2)C(C)(C)c2ccccc21`, the growth in the test with NCI-H23 lung is 18.7%; with NCI-H226 lung it was 63.8%; in the test on NCI-H322M lung, 81.2%; in the test on HOP-62 NSCLC, 52%; in the test with NCI-H460 lung, 43.4%; with HOP-92 NSCLC, -7.51% (active). The growth in the test with NCI-H522 lung was -3.08% (active); in the test on A549/ATCC NSCLC it was 28%; in the test with 786-0 renal, 33.6%; in the test with COLO 205 colon it was -43.4% (active).
As for `COc1c(NC=O)c2c(c([N+](=O)[O-])c1OC)C(=O)OC2`, the growth was 113% and 97.9% in the test on NCI-H23 lung; 110% and 103% in the test on NCI-H226 lung; 98.1% in the test with NCI-H322M lung; 99.2% and 104% in the test with HOP-62 NSCLC; 115% and 99.9% with NCI-H460 lung; 103% and 92.8% in the test on HOP-92 NSCLC. Also, the growth is 98.7% and 112% with NCI-H522 lung; 95.8% and 101% in the test on A549/ATCC NSCLC; 106% in the test on 786-0 renal; 108% and 114% in the test on COLO 205 colon.
For the compound `CCCc1cc(C(N)=S)ccn1`, the growth in the test with NCI-H23 lung is 108%; with NCI-H226 lung, 100%; with NCI-H322M lung, 101%; in the test with HOP-62 NSCLC, 106%; with NCI-H460 lung, 111%; in the test with HOP-92 NSCLC it was 95.1%. The growth with NCI-H522 lung is 93.6%; with A549/ATCC NSCLC it was 103%; with 786-0 renal, 95.6%; with COLO 205 colon, 107%.
In the case of `COc1ccc(Cn2cc(C(=O)Nc3cccnc3Nc3ccccc3)nn2)cc1`, the growth was 98.7% in the test with NCI-H23 lung; 95.6% in the test on NCI-H226 lung; 95.7% in the test on NCI-H322M lung; 103% in the test on HOP-62 NSCLC; 114% with NCI-H460 lung; 105% with HOP-92 NSCLC. For the same compound, the growth was 91.8% in the test on NCI-H522 lung, 99.3% in the test on A549/ATCC NSCLC, 94.2% in the test on 786-0 renal and 113% with COLO 205 colon.
For the compound `O=C(Nc1ncc(Cc2cccc(C(F)(F)F)c2)s1)c1ccc2c(c1)OCCO2`, the growth in the test with NCI-H23 lung was 31.2%; in the test on NCI-H226 lung, 21.3%; with NCI-H322M lung, 54.1%; in the test with HOP-62 NSCLC it was 25.2%; with NCI-H460 lung, 6.46% (active); in the test with HOP-92 NSCLC, 51.3%. Further, the growth is 8.7% (active) in the test on NCI-H522 lung, 17.2% with A549/ATCC NSCLC, 39.9% in the test on 786-0 renal and -7.82% (active) in the test on COLO 205 colon.
